# According to the supplement of paper PMC8728848:
# Shown is part of a subset that was picked to be rich in the strongest signals.
# Legend:
# Assay in all cases: glycan array binding signal (z-score within array); higher = stronger binding
# Fuc(a1-2)Gal6S(b1-4)Glc = settings: glycan notation: IUPAC condensed, linker removed
# Summary of the method: (§1)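 Glycan array data were curated from 3228 arrays in the Consortium for Functional Glycomics database and kept only where the protein sequence was available. Glycan names were converted to IUPAC-condensed notation, and columns mapping to the same glycan were averaged. The binding signal is a within-array Z-score, averaged across arrays of the same protein sequence at different concentrations or buffers and across linkers. Negative Z-scores can be read as non-binding.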
# [1] = system: Fuc(a1-2)[Gal(a1-3)]Gal(b1-3)GlcNAc(b1-2)Man(a1-3)[Fuc(a1-2)[Gal(a1-3)]Gal(b1-3)GlcNAc(b1-2)Man(a1-6)]Man(b1-4)GlcNAc(b1-4)GlcNAc; settings: glycan notation: IUPAC condensed, linker removed
# Summary of the method: as §1
# [2] = system: Fuc(a1-2)[GalNAc(a1-3)]Gal(b1-3)GlcNAc(b1-6)GalNAc; settings: glycan notation: IUPAC condensed, linker removed
# Summary of the method: as §1
# Fuc(a1-2)Gal = settings: glycan notation: IUPAC condensed, linker removed
# Summary of the method: as §1
# [3] = system: Fuc(a1-2)[Gal(a1-3)]Gal(b1-4)GlcNAc(b1-2)Man(a1-3)[Fuc(a1-2)[Gal(a1-3)]Gal(b1-4)GlcNAc(b1-2)Man(a1-6)]Man(b1-4)GlcNAc(b1-4)[Fuc(a1-6)]GlcNAc; settings: glycan notation: IUPAC condensed, linker removed
# Summary of the method: as §1
# [4] = system: Fuc(a1-2)[GalNAc(a1-3)]Gal(b1-4)GlcNAc(b1-3)Gal(b1-4)GlcNAc; settings: glycan notation: IUPAC condensed, linker removed
# Summary of the method: as §1
# [5] = system: Fuc(a1-2)[GalNAc(a1-3)]Gal(b1-4)GlcNAc(b1-3)GalNAc; settings: glycan notation: IUPAC condensed, linker removed
# Summary of the method: as §1
# [6] = system: Fuc(a1-2)[Gal(a1-3)]Gal(b1-4)GlcNAc(b1-3)GalNAc; settings: glycan notation: IUPAC condensed, linker removed
# Summary of the method: as §1
# [7] = system: Fuc(a1-2)[Gal(a1-3)]Gal(b1-4)GlcNAc(b1-3)[Fuc(a1-2)[Gal(a1-3)]Gal(b1-4)GlcNAc(b1-6)]GalNAc; settings: glycan notation: IUPAC condensed, linker removed
# Summary of the method: as §1
# [8] = system: Fuc(a1-2)[GalNAc(a1-3)]Gal(b1-3)GlcNAc(b1-2)Man(a1-3)[Fuc(a1-2)[GalNAc(a1-3)]Gal(b1-3)GlcNAc(b1-2)Man(a1-6)]Man(b1-4)GlcNAc(b1-4)GlcNAc; settings: glycan notation: IUPAC condensed, linker removed
# Summary of the method: as §1
# [9] = system: Fuc(a1-2)[GalNAc(a1-3)]Gal(b1-4)GlcNAc(b1-2)Man; settings: glycan notation: IUPAC condensed, linker removed
# Summary of the method: as §1
# [10] = system: Fuc(a1-2)[GalNAc(a1-3)]Gal(b1-4)GlcNAc(b1-6)GalNAc; settings: glycan notation: IUPAC condensed, linker removed
# Summary of the method: as §1
# [11] = system: Fuc(a1-2)[Gal(a1-3)]Gal(b1-4)Glc; settings: glycan notation: IUPAC condensed, linker removed
# Summary of the method: as §1
# [12] = system: Fuc(a1-2)[Gal(a1-4)]Gal(b1-4)GlcNAc; settings: glycan notation: IUPAC condensed, linker removed; mutation: R125K
# Summary of the method: as §1
# [13] = system: Fuc(a1-2)[GalNAc(a1-3)]Gal(b1-3)GlcNAc(b1-3)GalNAc; settings: glycan notation: IUPAC condensed, linker removed
# Summary of the method: as §1
# [14] = system: Fuc(a1-2)[GalNAc(a1-3)]Gal(b1-4)GlcNAc(b1-2)Man(a1-3)[Fuc(a1-2)[GalNAc(a1-3)]Gal(b1-4)GlcNAc(b1-2)Man(a1-6)]Man(b1-4)GlcNAc(b1-4)GlcNAc; settings: glycan notation: IUPAC condensed, linker removed
# Summary of the method: as §1
# [15] = system: Fuc(a1-2)[GalNAc(a1-3)]Gal(b1-4)GlcNAc(b1-3)Gal(b1-4)GlcNAc(b1-3)Gal(b1-4)GlcNAc; settings: glycan notation: IUPAC condensed, linker removed
# Summary of the method: as §1
# Fuc(a1-2)[Gal(a1-3)]Gal = settings: glycan notation: IUPAC condensed, linker removed
# Summary of the method: as §1
# [16] = system: Fuc(a1-2)[GalNAc(a1-3)]Gal(b1-3)GlcNAc; settings: glycan notation: IUPAC condensed, linker removed
# Summary of the method: as §1
# Avaren (Actinomycete K97), sequence (chain, as listed by the source): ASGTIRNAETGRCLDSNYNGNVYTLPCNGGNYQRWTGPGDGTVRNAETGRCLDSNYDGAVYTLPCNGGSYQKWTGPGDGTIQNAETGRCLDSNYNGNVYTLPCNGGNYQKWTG
# PILRb (Mus musculus), Q2YSF2, sequence (Q2YSF2 entry or part of it): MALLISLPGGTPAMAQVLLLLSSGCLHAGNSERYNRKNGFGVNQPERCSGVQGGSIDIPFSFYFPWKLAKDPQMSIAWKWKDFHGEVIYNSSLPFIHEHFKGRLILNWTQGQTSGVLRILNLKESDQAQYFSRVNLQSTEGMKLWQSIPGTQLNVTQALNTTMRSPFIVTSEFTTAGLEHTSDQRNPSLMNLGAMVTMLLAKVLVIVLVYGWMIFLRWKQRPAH
# CHI3L1 (Homo sapiens), P36222, sequence (P36222 whole entry): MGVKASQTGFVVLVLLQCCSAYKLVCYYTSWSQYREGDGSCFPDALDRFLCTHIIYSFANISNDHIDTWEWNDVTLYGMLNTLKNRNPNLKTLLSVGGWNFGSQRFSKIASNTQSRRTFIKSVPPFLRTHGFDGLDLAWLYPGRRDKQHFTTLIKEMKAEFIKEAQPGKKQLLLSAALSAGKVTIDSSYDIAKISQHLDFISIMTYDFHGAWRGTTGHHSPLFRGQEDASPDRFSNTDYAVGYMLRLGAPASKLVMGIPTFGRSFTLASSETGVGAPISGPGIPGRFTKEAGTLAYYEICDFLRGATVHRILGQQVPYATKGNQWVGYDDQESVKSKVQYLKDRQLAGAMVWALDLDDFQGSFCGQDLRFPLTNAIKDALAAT
# Aggrecan (Rattus norvegicus), NP_071526, sequence (chain, as listed by the source): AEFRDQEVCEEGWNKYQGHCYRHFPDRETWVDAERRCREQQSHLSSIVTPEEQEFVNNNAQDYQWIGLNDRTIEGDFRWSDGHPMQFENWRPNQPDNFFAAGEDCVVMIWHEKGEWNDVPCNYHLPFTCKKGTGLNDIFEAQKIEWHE
# SRLC (Mus musculus), Q8VIF6, sequence (Q8VIF6 other isoform, or with tags, fused parts or gaps): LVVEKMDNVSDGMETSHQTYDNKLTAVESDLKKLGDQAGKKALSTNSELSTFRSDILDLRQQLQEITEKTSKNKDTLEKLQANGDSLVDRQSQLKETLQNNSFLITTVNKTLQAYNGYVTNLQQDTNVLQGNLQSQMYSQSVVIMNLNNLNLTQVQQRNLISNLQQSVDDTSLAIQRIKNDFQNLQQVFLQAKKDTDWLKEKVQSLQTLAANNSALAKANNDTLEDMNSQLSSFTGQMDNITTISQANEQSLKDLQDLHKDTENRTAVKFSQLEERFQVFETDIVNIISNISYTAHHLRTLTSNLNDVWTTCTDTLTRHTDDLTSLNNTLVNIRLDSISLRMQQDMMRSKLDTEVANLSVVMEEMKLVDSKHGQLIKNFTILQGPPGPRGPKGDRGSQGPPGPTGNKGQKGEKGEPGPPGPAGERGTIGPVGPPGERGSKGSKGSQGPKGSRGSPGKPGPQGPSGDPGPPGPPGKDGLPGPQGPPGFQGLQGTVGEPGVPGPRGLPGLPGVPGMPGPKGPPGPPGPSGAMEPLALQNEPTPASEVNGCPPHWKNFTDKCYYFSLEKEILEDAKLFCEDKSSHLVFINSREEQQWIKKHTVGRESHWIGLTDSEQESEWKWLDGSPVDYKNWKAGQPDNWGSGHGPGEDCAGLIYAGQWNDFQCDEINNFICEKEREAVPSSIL
# Regenerating Gene IV (Homo sapiens), Q9BYZ8, sequence (Q9BYZ8 whole entry, looked up): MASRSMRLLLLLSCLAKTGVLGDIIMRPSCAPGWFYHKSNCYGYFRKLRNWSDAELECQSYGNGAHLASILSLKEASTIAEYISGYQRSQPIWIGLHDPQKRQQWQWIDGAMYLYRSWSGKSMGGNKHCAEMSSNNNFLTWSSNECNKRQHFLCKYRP
# 6RG (Lolium perenne), sequence (chain, as listed by the source): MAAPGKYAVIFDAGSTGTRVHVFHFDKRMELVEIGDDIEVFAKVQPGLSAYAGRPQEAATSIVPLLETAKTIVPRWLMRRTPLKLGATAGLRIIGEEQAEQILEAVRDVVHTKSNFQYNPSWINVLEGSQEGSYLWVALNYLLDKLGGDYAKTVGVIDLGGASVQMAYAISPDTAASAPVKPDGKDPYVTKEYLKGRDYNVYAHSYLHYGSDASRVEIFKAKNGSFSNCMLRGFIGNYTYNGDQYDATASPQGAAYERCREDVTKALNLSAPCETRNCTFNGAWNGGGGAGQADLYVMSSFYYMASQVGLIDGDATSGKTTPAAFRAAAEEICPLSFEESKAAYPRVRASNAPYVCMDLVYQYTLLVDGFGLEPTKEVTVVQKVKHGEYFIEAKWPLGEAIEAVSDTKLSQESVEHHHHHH
# PILRa (Mus musculus), Q2YSF3, sequence (Q2YSF3 entry or part of it): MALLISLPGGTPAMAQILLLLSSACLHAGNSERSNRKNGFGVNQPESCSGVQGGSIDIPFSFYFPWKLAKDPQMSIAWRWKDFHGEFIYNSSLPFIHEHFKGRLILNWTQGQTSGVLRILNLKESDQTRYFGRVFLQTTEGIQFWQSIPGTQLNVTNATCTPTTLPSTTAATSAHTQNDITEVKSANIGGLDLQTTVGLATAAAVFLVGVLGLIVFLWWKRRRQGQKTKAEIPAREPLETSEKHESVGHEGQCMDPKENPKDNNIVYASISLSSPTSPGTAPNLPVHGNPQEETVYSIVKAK
# 6RG (Lolium perenne), B9U140, sequence (B9U140 entry or part of it): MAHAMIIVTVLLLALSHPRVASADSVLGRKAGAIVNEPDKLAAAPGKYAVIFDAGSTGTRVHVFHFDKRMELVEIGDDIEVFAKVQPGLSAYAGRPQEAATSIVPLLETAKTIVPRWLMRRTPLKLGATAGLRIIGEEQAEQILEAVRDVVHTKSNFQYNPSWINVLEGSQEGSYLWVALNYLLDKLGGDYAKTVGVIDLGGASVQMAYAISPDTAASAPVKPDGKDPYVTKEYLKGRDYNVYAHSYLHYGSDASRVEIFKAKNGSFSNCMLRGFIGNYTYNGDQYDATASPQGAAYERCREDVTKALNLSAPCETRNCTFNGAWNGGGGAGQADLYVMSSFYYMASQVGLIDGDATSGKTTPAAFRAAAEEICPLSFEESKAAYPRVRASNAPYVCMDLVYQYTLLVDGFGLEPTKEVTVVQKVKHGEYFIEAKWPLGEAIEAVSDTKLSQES
substance,measurement,setting,value
Avaren (Actinomycete K97),glycan array binding signal (z-score),Fuc(a1-2)Gal6S(b1-4)Glc,-0.124
same,glycan array binding signal (z-score),[1],-0.036
same,glycan array binding signal (z-score),[2],-0.139
"Regenerating Gene IV (Homo sapiens), Q9BYZ8",glycan array binding signal (z-score),Fuc(a1-2)Gal,0.024
6RG (Lolium perenne),glycan array binding signal (z-score),Fuc(a1-2)Gal,-0.033
"CHI3L1 (Homo sapiens), P36222",glycan array binding signal (z-score),[3],-0.116
same,glycan array binding signal (z-score),[2],-0.064
same,glycan array binding signal (z-score),[4],-0.12
same,glycan array binding signal (z-score),[5],-0.124
"PILRa (Mus musculus), Q2YSF3",glycan array binding signal (z-score),[6],-0.185
MpAFP RI GFP (Marinomonas primoryensis),glycan array binding signal (z-score),[7],-0.23
same,glycan array binding signal (z-score),[8],-0.022
same,glycan array binding signal (z-score),[9],-0.489
same,glycan array binding signal (z-score),[10],-0.439
"Siglec-8 (Homo sapiens), Q9NYZ4",glycan array binding signal (z-score),[7]; mutation: R125K,2.31
same,glycan array binding signal (z-score),[11],0.008
same,glycan array binding signal (z-score),[12],-0.066
same,glycan array binding signal (z-score),[4]; mutation: R125K,-0.346
same,glycan array binding signal (z-score),[10]; mutation: R125K,-0.119
"PILRb (Mus musculus), Q2YSF2",glycan array binding signal (z-score),[11],-0.137
same,glycan array binding signal (z-score),[13],1.35
same,glycan array binding signal (z-score),[14],-0.328
same,glycan array binding signal (z-score),[15],-0.069
"SRLC (Mus musculus), Q8VIF6",glycan array binding signal (z-score),Fuc(a1-2)[Gal(a1-3)]Gal,-0.233
"Aggrecan (Rattus norvegicus), NP_071526",glycan array binding signal (z-score),Fuc(a1-2)[Gal(a1-3)]Gal,-0.088
same,glycan array binding signal (z-score),[8],-0.131
"6RG (Lolium perenne), B9U140",glycan array binding signal (z-score),[16],-0.169
